Here are results for 40 compounds from PubChem BioAssay (Tox21).

SMILES strings stand for the structures. Results filed as inconclusive are left out. A call without a number means that no potency is given here. The source made the active and inactive calls. Calls follow the shape of the dose curve; as a rule, active = well fitted activation curve with a large enough effect in the repeat runs; inconclusive = weak or mixed curves, or effect the other way; inactive = no such curve, though single readings can be large or run the other way.
Potency is read from the fitted curve at half-maximal effect.

A short description of the experiment: qHTS assay to identify small molecule agonists of the retinoic acid receptor (RAR) signaling pathway (AID 1159553). Particulars: C3RL4 RARE luciferase reporter, agonist, 6 h; activation: at 73.3 µM (top of the series). The source says: National Center for Advancing Translational Sciences [NCATS] NIH Chemical Genomics Center [NCGC] U.S. Environmental Protection Agency [EPA] National Institutes of Environmental Health Sciences [NIEHS] National Toxicology Program [NTP] Assay overview: All-trans Retinoic acid (atRA) is the potent natural metabolite of retinol and plays an important role in normal embryonic development and maintenance of cellular phenotype in adult animals. atRA is the activating ligand for the retinoic acid receptors (RARs) which form heterodimers with retinoid X receptors (RXRs) on the retinoic acid response element (RARE). Through activation of the RAR/RXRs nuclear receptors, atRA regulates the transcription of a large number of protein-coding genes and regulatory RNAs. Intracellular levels of atRA are controlled by the retinol signaling pathway (RSP) that regulates the biosynthesis and catabolism of atRA to maintain physiological levels. Chemicals that interfere with the RSP can cause abnormal intracellular levels of atRA and therefore are potential developmental toxicants. To assess compounds for the potential adverse effect on embryonic development through interfering with retinol signaling, a cell-based RARE luciferase reporter gene assay was used. C3RL4 cell line (OARSA/CFSAN/FDA, Laurel, MD) was used to screen Tox21 10K compound library for identifying activators of the RSP.
Assay Protocol Summary: C3RL4 cells were seeded at 1,000/well in 5 uL of assay medium into white solid 1,536-well tissue culture plates (Greiner Bio-One North America Inc. Monroe, NC) using a Multidrop Combi (Thermo Scientific, Waltham, MA) dispenser. After incubation at 37 C and 5% CO2 for an overnight, 23 nL of compounds dissolved in DMSO, positive control or DMSO only were transferred by a Pintool station (Kalypsys, San Diego, CA). After 6 hr incubation at 37 C and 5% CO2, 5 uL of Amplite Luciferase reagent (AAT Bioquest Inc. Sunnyvale, CA) was added to each assay plate using a Flying Reagent Dispenser (FRD) (Aurora Discovery, San Diego, CA). Luminescence was quantified on a ViewLux plate reader (PerkinElmer, Waltham, MA) after 30 min incubation at room temperature.
(In general: In qHTS, concentration-response curves come from the screen itself.)
As to `OC1(c2ccccc2)CCNCC1`, the Potency entry was “inactive”.
The same measure for `Cc1cccc(O)c1N`: “inactive”.
To `CN1C(=O)N(c2ccccc2Br)Cc2cnc(Nc3ccc4c(c3)OCC(CO)O4)nc21` (stereo not given) belongs “inactive”; to `c1ccc2c(c1)CCc1ccccc1N2`, “inactive”; to `CC=C(Cl)Cl`, “inactive”.
To `Nc1ncnc2c1ncn2[C@H]1CC[C@@H](CO)O1` belongs “inactive”; to `CC(C)(O)c1ccc(CNC(=O)c2cccnc2Oc2ccc3nonc3c2)cc1`, “inactive”.
Regarding `CO/N=C(/C(=O)N[C@@H]1C(=O)N2C(C(=O)O)=C(COC(N)=O)CS[C@H]12)c1ccco1`, the Potency entry was “inactive”.
With `FC(F)(F)c1ccccc1Cl`, the Potency result is “inactive”.
The same measure for `C/C=C\C/C=C/CCCCCCCCOC(C)=O`: “inactive”.
The same measure for `CC(=O)Nc1cc(S(=O)(=O)O)cc2cc(S(=O)(=O)O)c(N=Nc3ccccc3)c(O)c12`: “inactive”; for `Nc1cccc2c1CN(C1CCC(=O)NC1=O)C2=O` (stereo not given): “inactive”; for `O=C1Cc2ccccc2N1c1c(Cl)cccc1Cl`: “inactive”.
The same measure for `CC(O)c1ccccc1` (stereo not given): “inactive”; for `Cc1ccccc1N=C(N)Nc1ccccc1C`: “inactive”.
In the case of `O=C1CCCCCCCCCCOCCCCO1`, the Potency entry was “inactive”.
Turning to `CC1(C)[C@@H](OC(=O)CCC(=O)O)CC[C@]2(C)[C@H]3C(=O)C=C4[C@@H]5C[C@@](C)(C(=O)O)CC[C@]5(C)CC[C@@]4(C)[C@]3(C)CC[C@@H]12`, the Potency result was “inactive”.
The same measure for `O=[N+]([O-])c1cc(C2CCCCC2)c(O)c([N+](=O)[O-])c1`: “inactive”; for `CCOC(C)=O`: “inactive”.
`CC(C)=CCC1C(=O)N(c2ccccc2)N(c2ccccc2)C1=O`: the Potency entry was “inactive”.
To `CCC(C)(C)OC` belongs “inactive”; to `CC(CC1c2ccccc2CCc2ccccc21)CN(C)C` (stereo not given), “inactive”; to `CCCCC(CC)CN` (stereo not given), “inactive”.
With `O=C1c2ccccc2C(=O)c2c(O)c(O)cc(O)c21`, the Potency result is “inactive”.
To `O=C(O)CCC(=O)C(=O)O` belongs “inactive”; to `Nc1nnc(-c2ccc([N+](=O)[O-])o2)o1`, “inactive”; to `COC(=O)CS`, “inactive”.
As for `CC(C)Nc1cccnc1N1CCN(C(=O)c2cc3cc(NS(C)(=O)=O)ccc3[nH]2)CC1`, the Potency result was “inactive”.
The same measure for `O=C(/C=C/c1ccccc1)OCCc1ccccc1`: 2730 nM (active).
The same measure for `CC(CCC(=O)O)C(=O)O` (stereo not given): “inactive”; for `CN1CCCC(n2nc(Cc3ccc(Cl)cc3)c3ccccc3c2=O)CC1` (stereo not given): “inactive”.
To `CC(C)=CCC/C(C)=C/CC/C(C)=C/CCC(=O)OC/C=C(\C)CCC=C(C)C` belongs “inactive”; to `CN(C)CCN1C(=O)c2ccccc2N(C)c2ccccc21`, “inactive”.
`CNC(=O)c1cnn(-c2nc(N)c3ncn([C@@H]4O[C@H](CO)[C@@H](O)[C@H]4O)c3n2)c1`: the Potency entry is “inactive”.
To `O=c1[nH]c2ccc(Cl)cc2o1` belongs “inactive”; to `CCCCN1CCCC1C(=O)Nc1c(C)cc(C)cc1C` (stereo not given), “inactive”; to `O=C(CCCN1CC=C(n2c(=O)[nH]c3ccccc32)CC1)c1ccc(F)cc1`, “inactive”.
Take `N#[N+]c1ccc2c(S(=O)(=O)[O-])cccc2c1O`: the Potency result is “inactive”.
To `CCOC(=O)/C=C/C(=O)OCC` belongs “inactive”.
Take `Cc1ccc(CO)cc1`: the Potency result is “inactive”.
